# Screening results (PubChem)
# An excerpt weighted towards active compounds, which were near 14% of everything screened.
# USP10 inh: inhibitors of human USP10 deubiquitinase; Ubiquitin carboxyl-terminal hydrolase 10 (Homo sapiens), Q14694; purified USP10, Ub-rhodamine fluorescence, 60 min; inhibition, % at 20 µM; actives 1.1% (n = 47,000); AID 1645856, 2021
# USP8 block: inhibitors of human USP8 deubiquitinase. actives 4.2% (n = 47,000). Ubiquitin carboxyl-terminal hydrolase 8 (Homo sapiens), P40818. inhibition, % at 20 µM. purified USP8, Ub-rhodamine cleavage fluorescence, 30 min
# USP28 inh: inhibitors of human USP28 deubiquitinase | Ubiquitin carboxyl-terminal hydrolase 28 (Homo sapiens), Q96RU2 | purified USP28, Ub-rhodamine cleavage fluorescence, 30 min | inhibition, % at 25 µM | actives 3% (n = 47,000) | AID 1645857, 2021
# USP17 block: inhibitors of human USP17 deubiquitinase. inhibition, % at 50 µM. purified USP17, Ub-rhodamine cleavage fluorescence, 3 h. actives 6.5% (n = 47,000). AID 1645855, 2021
# USP30 block: inhibitors of human USP30 deubiquitinase. Ubiquitin carboxyl-terminal hydrolase 30 (Homo sapiens), Q70CQ3. purified USP30, Ub-rhodamine cleavage fluorescence. inhibition, % at 25 µM. actives 5.3% (n = 47,000). AID 1645860, 2021
# * marks the source's active call; other numbers are inactive results; i = inactive; · = not tested or not shown. No stated cut-off is given here; in the data, active means inhibition above about 30%; inactive means the rest.
SMILES,USP10 inh,USP8 block,USP28 inh,USP17 block,USP30 block
CC1(C)Cc2c(c(N3CCOCC3)nc3sc4c(SCC(=O)Nc5ccccn5)ncnc4c23)CO1,0,-6,8,18,5
O=C(Nc1c(C(=O)N2CCOCC2)oc2ccccc12)c1ccc(F)cc1,1,3,1,-3,22
COc1ccccc1CC(=O)N(C)C(c1ccccc1)c1ccccc1,10,-5,26,27,52*
COCCNC(=O)c1c[nH]c2ccc(S(=O)(=O)N(CCCN3CCOCC3)Cc3ccco3)cc2c1=O,-4,-40,-11,-14,-47
COC(=O)c1cc(NC(=O)COc2ccccc2F)ccc1N1CCOCC1,0,2,-1,2,13
Cc1ccc(-n2nnc(C(=O)NC3CCCCC3)c2N)cc1,2,0,0,53*,2
Cc1ccc(NC(=O)c2cc(-c3cccnc3)n(-c3ccccc3)n2)nc1,2,17,16,32*,51*
COc1ccccc1NC(=O)N1CCN(Cc2nc3cc(C)ccc3o2)CC1,-3,-4,-4,-6,-2
C/C=C1\C[C@H]2C(=O)Nc3cc(O)c(OC)cc3C(=O)N2C1,0,2,1,9,24
CC(=O)c1ccc(NC(=O)COc2coc(CN3CCc4ccccc4C3)cc2=O)cc1,4,2,-14,46*,-78
COc1ccccc1C(=O)Nc1ccc(N)cn1,-1,-2,-5,11,-35
COc1ccc(-c2nc(Cn3cnc(S(=O)(=O)N4CCCCC4)c3)no2)cc1,-2,15,-6,-20,-55
Cc1ccc2c(Nc3ccc(C(N)=O)cc3)c(C(=O)N3CCCC3)cnc2n1,-6,-6,-6,-10,-22
NC(=O)C1CCN(CCOc2ccc(-c3[nH]ncc3-c3ccc(Cl)cc3)c(O)c2)CC1,-3,77*,-9,21,-22
CN1CCCC(OC(=O)c2cccc(Cl)c2)C1 (centres undefined),0,19,5,15,24
Clc1cccc(-c2cn[nH]c2C2CCCN2)c1 (centres undefined),3,3,15,4,34*
CCn1c(=O)c2ccccc2n(Cc2nc(-c3ccccc3OC)no2)c1=O,-1,15,1,56*,6
CCOC(=O)c1sc2nc(C)nc(Oc3cccnc3)c2c1C,-1,20,12,16,12
Cc1ccc(C)c(Cn2cc(S(=O)(=O)N3CCOCC3)ccc2=O)c1,-1,10,8,11,8
Cc1ccc(C)c(NC(=O)CCc2c(C)nn(-c3cc(N(C)C)ncn3)c2C)c1,4,-32,0,17,31*
Fc1cccc(-n2cc(-c3noc(-c4ccncc4)n3)nn2)c1,0,7,4,11,18
CC(=O)NCC(=O)N1[C@H](Cc2cccc(F)c2)C[C@@H]2NC(=O)CCCC[C@H]21,-2,-4,-14,-5,-8
Fc1ccc(N2CCN(c3ncnc4nc[nH]c34)CC2)cc1,3,-11,-13,-2,7
Cc1ccc(CNc2nc(Nc3ccc(C)cc3)c3cnn(C)c3n2)cc1,14,1,0,8,4
O=C(CSc1ncnc2c1oc1ccccc12)Nc1ccccc1F,1,6,·,43*,·
SMILES,USP10 inh,USP8 block,USP28 inh,USP17 block,USP30 block
O=C(Cn1c(NCc2ccccc2)nc2ccccc21)NCC(F)(F)F,14,18,27,45*,52*
Cc1ccc(OCC2Cn3c(nc4c3c(=O)[nH]c(=O)n4C)O2)cc1C (centres undefined),-1,1,·,66*,·
COc1ccc(CCN2CC(C(=O)Nc3ccc4c(c3)OCO4)CC2=O)cc1OC (centres undefined),-2,17,8,7,7
O=C(Nc1ccc(-c2cn3ccsc3n2)cc1)c1ccc(Cl)c([N+](=O)[O-])c1,67*,97*,32*,12,82*
COc1cccc(CNC(=O)c2ccc3nc(N4CCOCC4)sc3c2)c1OC,-1,-49,8,-3,-7
O=C(Nc1ccccc1C(F)(F)F)c1cccc(S(=O)(=O)Nc2cc(C(F)(F)F)ccc2Cl)c1,43*,0,13,27,17
C=C(C)[C@@H]1CC[C@]2(C(=O)O)CC[C@]3(C)[C@H](CC[C@@H]4[C@@]5(C)CC[C@H](O)C(C)(C)[C@@H]5CC[C@]43C)[C@@H]12,28,19,10,31*,15
CN(CCC#N)CC(=O)Nc1ccc([N+](=O)[O-])cc1,0,1,·,-14,·
COc1cccc(-c2cc(C(=O)Nc3ccccc3)[nH]n2)c1,3,12,22,39*,35*
O=C1C(O)=C(c2ccc(O)cc2)C(=O)C(O)=C1c1ccccc1,8,1,26,13,33*
O=C(NCCc1ccccn1)c1cn2ccnc(-c3ccc(F)cc3)c2n1,-3,2,4,21,56*
Cc1ccc(C(=O)NCc2ccc(C(=O)Nc3ccc(C)c(C)c3)o2)cc1,1,-15,-8,54*,42*
Cc1cc(C)cc(NC(=O)CN2C(=O)CC(c3ccccc3)Sc3ccccc32)c1 (centres undefined),13,19,33*,27,57*
O=C1CC(C(=O)Nc2ccccc2Cl)n2nc(-c3ccccc3)cc2N1 (centres undefined),4,31*,9,72*,27
CC(C)OC(=O)c1cc2c(ccn2-c2ccc(F)cc2)n1CC(=O)N(C)C1CCCCC1,-1,60*,-10,1,-39
COc1nc(OC)nc(N2CCC(NC(=O)C(Cc3ccccc3F)NC(C)=O)CC2)n1 (centres undefined),-1,9,5,14,42*
CS(=O)(=O)c1cccc(N2CCN(Cc3ccc(F)cc3F)C2=O)c1,-4,-18,33*,-27,9
O=C(COC(=O)c1ccc(NS(=O)(=O)c2ccc3c(c2)OCCO3)cc1)NCc1ccc(Cl)cc1,24,1,75*,18,50*
O=C(COc1ccc(Cl)cc1)N1CCc2cc3ccccc3nc21,-5,-12,2,65*,-14
CC(Oc1ccc(C(C)C)cc1)C(=O)Nc1nonc1-c1ccccc1 (centres undefined),13,9,1,-2,-1
Cc1nc(-c2cncc(Br)c2)cc(N2CCC3(CC2)OCCO3)n1,-3,13,-13,-11,-62
